Assay results reported in the supplement of paper PMC9948646.
Values without a mark were called inactive.

System: gramicidin D channels in DC22:1PC lipid vesicles (bilayer-modifying potency)
Assay: initial Tl+ fluorescence quench rate relative to no-drug control (NormRate, gramicidin monomer-dimer shift) (ratio (fold of control)); higher = stronger bilayer-modifying effect (equilibrium shifted toward conducting dimers), active = 1.5 or more
Conditions: 10 µM; lipid concentration 50 µM; temperature: 25 °C
Protocol: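 Stopped-flow fluorescence quench assay: ANTS-loaded DC22:1PC large unilamellar vesicles doped with gramicidin D (1:2000), 50 µM lipid, equilibrated 10 min with 10 µM drug (0.1% DMSO), mixed with Tl+ quench buffer at 25°C. Initial quench rate (Tl+ influx) was fitted with a modified stretched exponential and normalised to the no-drug control rate (NormRate); duplicates from two independent LUV preparations (triplicates for 7 drugs).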

| SMILES | initial Tl+ fluorescence quench rate |
| --- | --- |
| c1ccc(-c2[nH]c3ccccc3c2[C@H](c2ccccn2)N2CCCC2)cc1 | 1.06 |
| NC(=O)c1cc(Br)ccc1OCCOc1ccccc1 | 1.21 |
| Cc1nnc(NCc2cccc(Cl)c2)c2ccccc12 | 1.05 |
| Cc1ccc(S(=O)(=O)N2CCN(C(=O)c3cc(-c4ccccc4)[nH]n3)CC2)cc1 | 1.38 |
| Cc1cnc(CCNC(=O)c2cc(-c3ccc(Cl)cc3)cs2)[nH]1 | 1.34 |
| Cn1ncc2c(N3CCOCC3)nc(NCCc3c[nH]c4ccccc34)nc21 | 3.03 (active) |
| CC(C)(C)OC(=O)N1CCN(c2nccc(-c3ccc(-c4ccc(Cl)cc4)s3)n2)CC1 | 1.28 |
| Cc1ccc2[nH]c([C@H]3CCCNC3)c(-c3ccncc3)c2c1 | 1.42 |
| O=C(Nc1ccc(F)c(-c2nc3cc(-c4ccccc4)cnc3[nH]2)c1)N1CCCC1 | 1.72 (active) |
| Cc1nnc(NC(=O)c2cn(-c3ccccc3)nc2-c2ccccc2C)o1 | 1.02 |
| O=C(Nc1ccc(N2CCNCC2)cc1)c1ccn2ncc(-c3cccc(Cl)c3)c2n1 | 2.57 (active) |
| COC(=O)c1ccc(F)cc1NS(=O)(=O)c1cccc(-c2cnn(Cc3ccccc3)c2)c1 | 1.25 |
| COc1ccc(O[C@H](C)C(=O)Nc2ccc(Cl)cc2C)cc1 | 1.05 |
| COc1cccc(CC(=O)N2CCC(n3c(C)nc4ccc(F)cc43)CC2)c1 | 1.15 |
| CCOC(=O)c1cc(-c2csc(Nc3c(C)cc(C)cc3C)n2)on1 | 1.15 |
| COc1ccc(-c2nn(C(C)C)c3ncnc(N)c23)cc1OC | 1.01 |
| Cn1c(=O)c2c(S(C)(=O)=O)snc2n(C)c1=O | 1.19 |
| Cc1cc(NC(=O)c2ccc(Oc3ccc(Cl)cc3O)o2)no1 | 1.11 |
| NC[C@@H](c1cccs1)S(=O)(=O)c1ccccc1 | 1.36 |
| Cc1[nH]c2cc(F)cc(F)c2c(=O)c1-c1ccc(Oc2ccc(OC(F)(F)F)cc2)cc1 | 1.11 |
| CS(=O)(=O)c1cccc(-c2cnc3[nH]cc(-c4ccc(CCC(=O)O)cc4)c3c2)c1 | 1.09 |
| O=C(NC1=NCCS1)c1sc2cc(F)ccc2c1Cl | 1.06 |
| Brc1c(-c2ccc3c(c2)OCO3)nc2ncccn12 | 1.12 |
